About 83,000 compounds went through this panel and 20% of them were active in at least one assay; those are over-represented in the sample as a whole.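 Single-dose data. Exposure time 48 hours. Values below 10 considered active.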 Calls of active or inactive are those of the source.

The test concerns SNB-75 CNS. Description: NCI-60 one-dose screen, 48 h (100 = growth as untreated, 0 = no growth, -100 = all killed). The conditions noted are these: 10 µM unless noted.
For `CCCCCC(C)(O)C(C(=O)O)c1ccccc1` (centres undefined), the growth is 94.5% (inactive).

With `C[C@@H]1N=C(c2ccc(Cl)cc2Cl)Nc2nc3ccccn3c2C1=O`, the growth is 58.7% (inactive).

As for `O=C(Nc1ccccc1)Nc1ccccc1CNc1nc(Nc2ccc(OCCN3CCCC3)cc2)ncc1Cl`, the growth is 90% (inactive).

In the case of `COc1ccc(S(=O)(=O)N(C)c2oc(-c3ccc(Cl)cc3)nc2C#N)cc1`, the growth was 65.1% (inactive).

With `COc1cccc(C(=O)Nc2cccc(NC(=O)c3ccccn3)c2)c1`, the growth is 90.3% (inactive).

In the case of `CS(=O)(=O)c1ccc(/C(=N/NC(N)=S)c2ccc(F)cc2)cc1`, the growth is 93.1% (inactive).

As to `CSc1nc(N)c2c(n1)NC(c1ccccc1)C1CCc3ccccc3C1=N2` (centres undefined), the growth is 84% (inactive).

For `COc1cccc(CNc2nnc(C)c(C)n2)c1O`, the growth was 100% (inactive).

With `COc1ccc(NC(=O)CSc2oc(-c3ccccc3)nc2S(=O)(=O)c2ccc(Cl)cc2)c(OC)c1`, the growth was -1.47% (active).

Regarding `O=C(c1ccc(F)cc1)C1CCN(CCn2c(=O)[nH]c3ccccc3c2=O)CC1`, the growth is 92.6% (inactive).

In the case of `CC(=O)OCC(=O)O[C@@H]1C[C@]2(C(C)C)O[C@@]1(C)[C@@H]1CC[C@@H](C)[C@H]1[C@@H]2OC(=O)/C=C/c1ccccc1`, the growth was 62.3% (inactive).

Consider `O=C(Nc1ncc(Cc2ccccc2)s1)c1cc(-c2ccccc2)nc2ccccc12`, for which the growth is 92.6% (inactive).

With `O=c1cc(-c2nccc3c2[nH]c2ccccc23)c2cc(Cl)ccc2o1`, the growth was 39.8% (inactive).

As to `O=C(CN1C(=O)NC2NC(=O)NC21)N/N=C/c1cccc([N+](=O)[O-])c1` (centres undefined), the growth was 80% (inactive).

For the origin of these results see PubChem BioAssay (NCI).
